In the supplement of paper PMC10849652:
Targets with a hit are over-represented here; the source holds about 7,900 in all. About 0.6% of all pairs of compound and target were hits.

Columns and labels:
Test in all cases: log2 fold change, soluble protein after heating vs DMSO (PISA); higher = thermal stabilisation; K562 cells, 10 uM, 30 min; active = over 0.2 and 3.5 SD of the protein, either way, in both replicates (recomputed)
[1] = compound: COC1=CC=C(C=C1)CN2C=CC3=C2C=C(C=C3)C(=O)NO
Procedure, shortened: (§1)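 K562 cells at 2×10^6 cells/mL were exposed to 10 μM compound for 30 min, then aliquots were heated for 3 min across 48°C-58°C, pooled, and extracted in PBS containing 0.5% NP-40 at 4°C. The supernatant after 21,000xg for 90 min was taken as soluble protein and measured by TMTpro 16plex LC-MS/MS with channel sums equalised. Thermal stability is reported relative to control samples, with values from duplicates. Fold changes are given on a log2 scale.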

filanesib = compound: CON(C)C(=O)N1N=C(c2cc(F)ccc2F)S[C@@]1(CCCN)c1ccccc1 [filanesib]
Procedure, shortened: as §1

zotarolimus = compound: CO[C@H]1C[C@@H]2CC[C@@H](C)[C@@](O)(O2)C(=O)C(=O)N2CCCC[C@H]2C(=O)O[C@H]([C@H](C)C[C@@H]2CC[C@H](n3cnnn3)[C@H](OC)C2)CC(=O)[C@H](C)/C=C(\C)[C@@H](O)[C@@H](OC)C(=O)[C@H](C)C[C@H](C)/C=C/C=C/C=C/1C [zotarolimus]
Procedure, shortened: as §1

idasanutlin = compound: COc1cc(C(=O)O)ccc1NC(=O)[C@@H]1N[C@@H](CC(C)(C)C)[C@](C#N)(c2ccc(Cl)cc2F)[C@H]1c1cccc(Cl)c1F [idasanutlin]
Procedure, shortened: as §1

alisertib = compound: COc1cc(Nc2ncc3c(n2)-c2ccc(Cl)cc2C(c2c(F)cccc2OC)=NC3)ccc1C(=O)O [alisertib]
Procedure, shortened: as §1

[2] = compound: COc1cc2nc(-c3cc(F)ccc3O)nc(N[C@@H]3CNC[C@H]3C(C)(C)O)c2cc1OC
Procedure, shortened: as §1

gefitinib = compound: COc1cc2ncnc(Nc3ccc(F)c(Cl)c3)c2cc1OCCCN1CCOCC1 [gefitinib]
Procedure, shortened: as §1

[3] = compound: COc1cccc2cc(-c3nc([C@H]4CC[C@H](C(=O)O)CC4)n4ncnc(N)c34)[nH]c12
Procedure, shortened: as §1

lapatinib = compound: CS(=O)(=O)CCNCc1ccc(-c2ccc3ncnc(Nc4ccc(OCc5cccc(F)c5)c(Cl)c4)c3c2)o1 [lapatinib]
Procedure, shortened: as §1

pictilisib = compound: CS(=O)(=O)N1CCN(Cc2cc3nc(-c4cccc5[nH]ncc45)nc(N4CCOCC4)c3s2)CC1 [pictilisib]
Procedure, shortened: as §1

Measured: log2 fold change

FAM91A1 (UniProt Q658Y4)
inactive: [1] -0.081 | filanesib -0.059 | zotarolimus 0.029 | idasanutlin -0.044 | alisertib -0.076 | [2] -0.003 | gefitinib -0.013 | [3] 0.035 | lapatinib 0.045 | pictilisib -0.047

GPKOW (UniProt Q92917)
Sequence of UniProt Q92917 (Q92917 whole entry, looked up): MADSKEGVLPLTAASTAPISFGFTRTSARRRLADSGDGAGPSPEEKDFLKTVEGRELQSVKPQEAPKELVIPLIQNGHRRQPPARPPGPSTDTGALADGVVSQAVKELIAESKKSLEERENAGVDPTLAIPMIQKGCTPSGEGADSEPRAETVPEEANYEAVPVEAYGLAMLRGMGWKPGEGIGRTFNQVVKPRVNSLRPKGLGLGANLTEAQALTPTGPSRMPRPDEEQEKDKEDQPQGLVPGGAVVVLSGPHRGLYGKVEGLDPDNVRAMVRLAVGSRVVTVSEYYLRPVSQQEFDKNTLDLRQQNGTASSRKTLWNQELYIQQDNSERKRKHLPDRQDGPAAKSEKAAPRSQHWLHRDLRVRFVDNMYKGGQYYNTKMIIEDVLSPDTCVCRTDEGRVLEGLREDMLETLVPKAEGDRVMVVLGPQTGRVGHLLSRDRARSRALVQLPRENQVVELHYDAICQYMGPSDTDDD
inactive: [1] -0.055 | filanesib -0.118 | zotarolimus 0.024 | idasanutlin -0.06 | alisertib 0.039 | [2] -0.021 | gefitinib 0.047 | [3] 0.11 | lapatinib -0.005 | pictilisib -0.037

HDHD2 (UniProt Q9H0R4)
Sequence of UniProt Q9H0R4 (Q9H0R4 whole entry, looked up): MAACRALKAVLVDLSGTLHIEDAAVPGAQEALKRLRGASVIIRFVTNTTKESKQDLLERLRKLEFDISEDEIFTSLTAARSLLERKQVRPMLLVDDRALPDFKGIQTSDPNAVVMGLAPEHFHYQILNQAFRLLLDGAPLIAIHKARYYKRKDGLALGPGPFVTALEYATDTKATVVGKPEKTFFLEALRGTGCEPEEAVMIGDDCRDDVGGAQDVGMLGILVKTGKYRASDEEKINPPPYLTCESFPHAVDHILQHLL
inactive: [1] 0.048 | filanesib -0.097 | zotarolimus -0.027 | idasanutlin 0.006 | alisertib -0.06 | [2] -0.007 | gefitinib 0.024 | [3] 0.085 | lapatinib -0.03 | pictilisib -0.011

GLUD2 (UniProt P49448)
inactive: [1] -0.041 | filanesib -0.032 | zotarolimus 0.123 | idasanutlin -0.07 | alisertib -0.06 | [2] -0.003 | gefitinib 0.061 | [3] 0.023 | lapatinib 0.191 | pictilisib 0.216

HOMER1 (UniProt Q86YM7)
Sequence of UniProt Q86YM7 (Q86YM7 whole entry, looked up): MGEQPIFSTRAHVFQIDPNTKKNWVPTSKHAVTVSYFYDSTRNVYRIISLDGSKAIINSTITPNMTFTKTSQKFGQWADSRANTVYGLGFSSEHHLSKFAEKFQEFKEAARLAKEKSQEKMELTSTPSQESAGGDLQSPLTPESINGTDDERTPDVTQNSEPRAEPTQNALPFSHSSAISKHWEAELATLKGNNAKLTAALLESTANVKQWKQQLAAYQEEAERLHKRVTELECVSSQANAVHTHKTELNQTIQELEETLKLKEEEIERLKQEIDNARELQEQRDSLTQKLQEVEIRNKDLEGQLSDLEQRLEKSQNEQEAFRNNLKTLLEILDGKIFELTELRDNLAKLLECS
inactive: [1] 0.168 | filanesib 0.051 | zotarolimus 0.043 | idasanutlin 0.011 | alisertib -0.083 | [2] -0.023 | gefitinib 0.086 | [3] -0.042 | lapatinib 0.073 | pictilisib -0.001

HNRNPUL1 (UniProt Q9BUJ2)
inactive: [1] 0.033 | filanesib 0.047 | zotarolimus -0.043 | idasanutlin 0.03 | alisertib 0.01 | [2] 0.023 | gefitinib -0.02 | [3] 0.009 | lapatinib 0.031 | pictilisib 0.014

FCHO1 (UniProt O14526)
Sequence of UniProt O14526 (O14526 whole entry, looked up): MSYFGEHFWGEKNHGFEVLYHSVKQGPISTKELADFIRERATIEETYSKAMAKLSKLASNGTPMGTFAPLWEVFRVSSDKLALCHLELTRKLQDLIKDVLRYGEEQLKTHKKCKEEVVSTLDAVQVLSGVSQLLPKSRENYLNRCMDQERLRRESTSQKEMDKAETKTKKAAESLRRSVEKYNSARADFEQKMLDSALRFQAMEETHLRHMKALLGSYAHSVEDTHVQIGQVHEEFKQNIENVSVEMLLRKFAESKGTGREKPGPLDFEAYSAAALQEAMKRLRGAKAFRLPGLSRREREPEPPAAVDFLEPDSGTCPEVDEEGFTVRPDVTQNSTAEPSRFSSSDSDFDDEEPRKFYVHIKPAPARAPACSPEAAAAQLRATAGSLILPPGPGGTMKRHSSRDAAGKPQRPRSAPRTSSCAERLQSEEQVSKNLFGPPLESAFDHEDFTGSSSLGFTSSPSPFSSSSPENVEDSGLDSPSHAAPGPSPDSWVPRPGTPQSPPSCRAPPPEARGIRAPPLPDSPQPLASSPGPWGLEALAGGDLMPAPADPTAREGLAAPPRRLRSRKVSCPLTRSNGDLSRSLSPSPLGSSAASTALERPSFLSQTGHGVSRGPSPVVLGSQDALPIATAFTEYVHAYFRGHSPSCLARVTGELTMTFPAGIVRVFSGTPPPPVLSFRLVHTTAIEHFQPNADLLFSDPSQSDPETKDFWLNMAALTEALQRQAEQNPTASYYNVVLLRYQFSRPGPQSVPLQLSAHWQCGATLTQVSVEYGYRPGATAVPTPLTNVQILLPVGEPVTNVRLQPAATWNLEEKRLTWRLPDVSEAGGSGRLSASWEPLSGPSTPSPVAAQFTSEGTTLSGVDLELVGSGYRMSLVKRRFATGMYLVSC
inactive: [1] 0.061 | filanesib 0.055 | zotarolimus 0.068 | idasanutlin 0.072 | alisertib -0.055 | [2] 0.256 | gefitinib 0.046 | [3] 0.022 | lapatinib -0.105

GAK (UniProt O14976)
Sequence of UniProt O14976 (O14976 whole entry, looked up): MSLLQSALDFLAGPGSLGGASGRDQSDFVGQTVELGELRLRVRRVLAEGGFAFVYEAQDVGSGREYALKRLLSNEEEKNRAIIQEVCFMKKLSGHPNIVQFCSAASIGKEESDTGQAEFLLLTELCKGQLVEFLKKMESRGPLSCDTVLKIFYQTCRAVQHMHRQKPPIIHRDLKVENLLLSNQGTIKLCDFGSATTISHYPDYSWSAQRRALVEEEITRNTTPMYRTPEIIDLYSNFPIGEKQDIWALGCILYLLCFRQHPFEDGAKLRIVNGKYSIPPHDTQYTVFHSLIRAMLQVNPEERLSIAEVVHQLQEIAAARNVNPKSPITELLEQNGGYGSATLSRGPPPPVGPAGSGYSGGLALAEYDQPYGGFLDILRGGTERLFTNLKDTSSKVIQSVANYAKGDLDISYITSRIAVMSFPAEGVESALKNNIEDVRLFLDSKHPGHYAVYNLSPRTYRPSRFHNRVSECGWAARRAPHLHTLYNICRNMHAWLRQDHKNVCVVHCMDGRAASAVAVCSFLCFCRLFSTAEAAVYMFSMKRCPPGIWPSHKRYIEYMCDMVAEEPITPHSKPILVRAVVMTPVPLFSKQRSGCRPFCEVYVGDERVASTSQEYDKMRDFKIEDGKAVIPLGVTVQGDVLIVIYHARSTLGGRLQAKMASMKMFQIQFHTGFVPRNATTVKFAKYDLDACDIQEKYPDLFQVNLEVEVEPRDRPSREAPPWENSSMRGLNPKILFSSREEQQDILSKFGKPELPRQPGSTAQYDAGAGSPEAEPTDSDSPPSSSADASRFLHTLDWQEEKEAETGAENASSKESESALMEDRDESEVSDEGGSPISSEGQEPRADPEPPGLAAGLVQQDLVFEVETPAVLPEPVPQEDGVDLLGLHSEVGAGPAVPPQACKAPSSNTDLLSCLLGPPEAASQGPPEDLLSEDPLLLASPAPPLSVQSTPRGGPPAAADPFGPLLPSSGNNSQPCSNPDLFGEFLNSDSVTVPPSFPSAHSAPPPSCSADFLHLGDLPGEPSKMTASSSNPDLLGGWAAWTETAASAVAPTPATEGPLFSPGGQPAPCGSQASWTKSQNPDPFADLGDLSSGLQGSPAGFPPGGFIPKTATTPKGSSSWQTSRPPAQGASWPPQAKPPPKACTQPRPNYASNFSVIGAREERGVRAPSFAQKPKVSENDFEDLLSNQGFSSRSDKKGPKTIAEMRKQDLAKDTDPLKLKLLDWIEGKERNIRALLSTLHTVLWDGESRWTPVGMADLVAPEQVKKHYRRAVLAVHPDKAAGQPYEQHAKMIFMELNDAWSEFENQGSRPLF
inactive: [1] -0.013 | filanesib 0.024 | zotarolimus 0.033 | idasanutlin -0.748 | alisertib -0.025 | [2] 1.44 | gefitinib 0.84 | [3] -0.107 | lapatinib 0.143 | pictilisib 0.226

GYS1 (UniProt P13807)
Sequence of UniProt P13807 (P13807 whole entry, looked up): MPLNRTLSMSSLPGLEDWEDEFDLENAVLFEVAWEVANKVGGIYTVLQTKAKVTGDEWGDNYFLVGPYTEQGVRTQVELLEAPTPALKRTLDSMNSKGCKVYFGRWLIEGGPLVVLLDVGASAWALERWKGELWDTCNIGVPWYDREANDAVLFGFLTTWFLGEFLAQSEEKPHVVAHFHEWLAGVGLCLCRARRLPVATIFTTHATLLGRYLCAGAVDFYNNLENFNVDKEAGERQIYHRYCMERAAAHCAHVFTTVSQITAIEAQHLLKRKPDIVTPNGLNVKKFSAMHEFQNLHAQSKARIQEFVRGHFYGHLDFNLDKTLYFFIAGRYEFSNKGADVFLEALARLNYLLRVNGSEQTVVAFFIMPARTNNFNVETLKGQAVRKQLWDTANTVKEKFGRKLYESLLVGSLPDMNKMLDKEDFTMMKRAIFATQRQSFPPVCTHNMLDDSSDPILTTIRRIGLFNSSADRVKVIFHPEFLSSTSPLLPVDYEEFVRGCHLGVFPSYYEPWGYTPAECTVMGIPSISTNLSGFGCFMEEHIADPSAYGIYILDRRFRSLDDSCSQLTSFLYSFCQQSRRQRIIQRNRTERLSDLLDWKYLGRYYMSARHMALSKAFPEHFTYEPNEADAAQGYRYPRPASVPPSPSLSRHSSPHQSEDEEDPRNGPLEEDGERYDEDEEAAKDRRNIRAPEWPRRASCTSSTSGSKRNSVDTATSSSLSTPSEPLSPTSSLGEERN
inactive: [1] -0.045 | filanesib 0.045 | zotarolimus 0.124 | idasanutlin 0.462 | alisertib -0.026 | [2] -0.109 | gefitinib -0.006 | [3] -0.165 | lapatinib 0.013 | pictilisib 0.219

GALNT4 (UniProt Q8N4A0)
Sequence of UniProt Q8N4A0 (Q8N4A0 whole entry, looked up): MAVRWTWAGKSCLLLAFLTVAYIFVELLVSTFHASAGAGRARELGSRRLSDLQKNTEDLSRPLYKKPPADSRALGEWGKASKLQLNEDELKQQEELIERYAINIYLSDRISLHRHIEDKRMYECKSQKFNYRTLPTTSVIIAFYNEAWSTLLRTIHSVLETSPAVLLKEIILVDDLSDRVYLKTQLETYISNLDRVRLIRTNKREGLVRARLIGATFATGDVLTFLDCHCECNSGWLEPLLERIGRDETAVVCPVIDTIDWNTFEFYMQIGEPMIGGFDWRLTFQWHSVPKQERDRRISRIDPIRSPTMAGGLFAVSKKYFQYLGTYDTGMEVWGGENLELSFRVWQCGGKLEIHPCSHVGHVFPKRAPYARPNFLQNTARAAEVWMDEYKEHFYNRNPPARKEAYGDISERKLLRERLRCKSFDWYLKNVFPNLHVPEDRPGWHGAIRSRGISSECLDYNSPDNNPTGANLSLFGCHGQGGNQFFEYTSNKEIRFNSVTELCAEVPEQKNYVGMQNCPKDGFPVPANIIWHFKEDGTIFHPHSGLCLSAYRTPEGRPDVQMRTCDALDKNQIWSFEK
inactive: [1] -0.029 | filanesib 0.066 | zotarolimus -0.017 | idasanutlin -0.099 | alisertib -0.015 | [2] 0.011 | gefitinib 0.025 | [3] 0.025 | lapatinib -0.028 | pictilisib 0.172

HSPA8 (UniProt E9PN89)
inactive: [1] -0.312 | filanesib 0.126 | zotarolimus -0.036 | idasanutlin 0.113 | alisertib 0.042 | [2] 0.191 | gefitinib 0.035 | [3] 0.126 | lapatinib -0.426 | pictilisib 0.134

FANCD2 isoform 1 (UniProt Q9BXW9)
inactive: [1] 0.054 | filanesib -0.078 | zotarolimus -0.007 | idasanutlin -0.062 | alisertib -0.037 | [2] 0.053 | gefitinib -0.033 | [3] 0.031 | lapatinib -0.025 | pictilisib 0.123

IGF2 isoform 3 (UniProt P01344)
Sequence of UniProt P01344 (P01344 whole entry, looked up): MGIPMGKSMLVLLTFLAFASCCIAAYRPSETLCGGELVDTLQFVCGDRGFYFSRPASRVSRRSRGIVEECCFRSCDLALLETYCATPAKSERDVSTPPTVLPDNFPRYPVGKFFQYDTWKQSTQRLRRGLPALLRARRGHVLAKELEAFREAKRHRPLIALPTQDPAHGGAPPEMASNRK
inactive: [1] 0.041

HNRNPK isoform 2 (UniProt P61978)
inactive: [1] 0.008 | filanesib -0.001 | zotarolimus -0.022 | idasanutlin -0.011 | alisertib -0.004 | [2] -0.035 | gefitinib 0.051 | [3] 0.049 | lapatinib -0.016 | pictilisib 0.004
